Source: PubChem BioAssay (EPA / NIEHS)
Activity calls are given as the source filed them. The calls were made as follows: active = hit-call score of the fitted dose curve at least 0.9, where 1 is the maximum; inactive = score below 0.9.

Assay: ATG_CRE_CIS: Attagene CIS-FACTORIAL HepG2 Assay for human cAMP Responsive Element (CRE) binding protein 3 (AID 2282926)
Settings: HepG2 CRE cis-reporter, Attagene multiplexed mRNA; actives raise or lower the signal
Procedure: ATG_CIS is a cell-based, multiplexed-readout assay that uses HepG2, a human liver cell line, with measurements taken at 24 hours after chemical dosing in a 24-well plate.ATG_CRE_CIS is one of 52 assay component(s) measured or calculated from the ATG_CIS assay. It is designed to make measurements of mRNA induction, a form of inducible reporter, as detected with fluorescence intensity signals by Reverse transcription polymerase chain reaction (RT-PCR) and Capillary electrophoresis technology.Data from the assay component ATG_CRE_CIS was analyzed into 1 assay endpoint. This assay endpoint, ATG_CRE_CIS, was analyzed with bidirectional fitting relative to DMSO as the negative control and baseline of activity. Using a type of inducible reporter, measures of mRNA for gain or loss-of-signal activity can be used to understand the reporter gene at the transcription factor-level as they relate to the gene CREB3. Furthermore, this assay endpoint can be referred to as a primary readout, because this assay has produced multiple assay endpoints where this one serves a reporter gene function. To generalize the intended target to other relatable targets, this assay endpoint is annotated to the dna binding intended target family, where the subfamily is basic leucine zipper.
Human liver HepG2 cells are transiently transfected with multiple reporter transcription units (MRTUs) in 6-well plates using FuGene 6 reagent (Roche; 3 ml FuGene/1 mg DNA). The MRTU constructs are regulated by a cis-regulating element (promoter). […] A major difference between the CIS and TRANS system is that in CIS activities of endogenous TFs are measured, whereas the TRANS assay evaluates changes in activities of exogenous, chimeric NR-Gal4 proteins. […] At the end of 24 hour incubation, total RNA was isolated using TriZol reagent (Invitrogen). The isolated RNA is then reverse-transcribed using oligo(dT) primer and Mo-MLV reverse transcriptase (Invitrogen) with DNAse I (Ambion) treatment for 30 min. The one-tenth of the produced cDNA was amplified by PCR using Taq DNA polymerase (Invitrogen) and two reporter sequence-specific primers. The PCR products were fluorescently labeled by primer extension with 6-arboxyfluorescein (6-FAM) 5'-labeled reporter sequence-specific primer (2 min at 95 C, 20 s at 68 C and 10 min at 72 C) and these products were digested with 5U of HpaI (New England Biolabs) for 2h at 37 C. The fragments were purified using Qiaquick PCR columns (Qiagen), analyzed on an ABI 3130xL genetic analyzer (Applied Biosystems) with peak positions identified by using a set of X-rhodamine (ROX)-labeled MapMarker1000 molecular weight standards (BioVentures). The raw capillary electrophoresis data was processed using Attagraph software (Attagene).

Q: For `c1ccc(CNc2ncnc3nc[nH]c23)cc1`, which outcome is on record?
A: inactive

Q: With `CCc1cc(C(N)=S)ccn1` as the compound, how does the outcome read?
A: inactive

Q: For `CCC(=O)OCc1ccc(OC)cc1`, which outcome is on record?
A: inactive

Q: Which outcome does the source give for `C1=CCC=C1` here?
A: inactive

Q: Which outcome does the source give for `C=CN1CCCCCC1=O` here?
A: inactive

Q: With `CCCCn1cc[n+](C)c1` as the compound, how does the outcome read?
A: inactive

Q: With `CCCCCCC1CCCC(=O)O1` (stereo not given) as the compound, how does the outcome read?
A: inactive

Q: With `O=C(OCc1ccccc1)c1ccccc1` as the compound, how does the outcome read?
A: inactive

Q: Which outcome does the source give for `CC/C=C\CCCCCO` here?
A: inactive

Q: Which outcome does the source give for `CCC(C)C1N=C(C)C(C)S1` (stereo not given) here?
A: inactive

Q: For `C[C@H]1C[C@H]2[C@@H]3CCC4=CC(=O)C=C[C@]4(C)[C@@]3(F)[C@@H](O)C[C@]2(C)[C@@]1(O)C(=O)CO`, which outcome is on record?
A: inactive

Q: With `C=C(C)C(=O)OCC1CCCO1` (stereo not given) as the compound, how does the outcome read?
A: inactive

Q: With `CCCCNC(N)=O` as the compound, how does the outcome read?
A: inactive

Q: Which outcome does the source give for `Cc1cccnc1` here?
A: inactive

Q: With `NC(=O)c1ccc(N)cc1` as the compound, how does the outcome read?
A: inactive

Q: Which outcome does the source give for `COC(=O)[C@]1(C)CCC[C@@]2(C)[C@H]1CC=C1C=C(C(C)C)CC[C@@H]12` here?
A: inactive

Q: With `CC(=O)Nc1c(I)c(NC(C)=O)c(I)c(C(=O)O)c1I` as the compound, how does the outcome read?
A: inactive

Q: Which outcome does the source give for `CC1=NN(c2cc(Cl)c(S(=O)(=O)O)cc2Cl)C(=O)C1N=Nc1ccc(S(=O)(=O)O)cc1` (stereo not given) here?
A: inactive

Q: With `CCCCCCCCCCCCCCCCCC[N+](C)(C)C` as the compound, how does the AC50 read?
A: 44.4 µM (active)

Q: Which outcome does the source give for `O=C1CCCCCCCCCCCCCC1` here?
A: inactive

Q: Which outcome does the source give for `CCC(C)(CCC(C)C)C(=O)O` (stereo not given) here?
A: inactive

Q: For `OCCN(CCO)c1cccc(Cl)c1`, which outcome is on record?
A: inactive

Q: For `Sc1nc2ccccc2s1`, which outcome is on record?
A: inactive

Q: For `CCCCCCCCCCC1CO1` (stereo not given), which outcome is on record?
A: inactive

Q: Which outcome does the source give for `CCCc1c(OCCCCc2nn[nH]n2)ccc(C(C)=O)c1O` here?
A: inactive

Q: For `c1ccc2c(c1)Oc1ccccc1S2`, which outcome is on record?
A: inactive

Q: With `Cc1cc(O)cc(C)c1Cl` as the compound, how does the AC50 read?
A: 79 µM (active)

Q: With `COC(=O)c1ccccc1` as the compound, how does the outcome read?
A: inactive

Q: With `COC(=O)CCSCCC(=O)OC` as the compound, how does the outcome read?
A: inactive

Q: For `CN(C)CCC(c1ccc(Cl)cc1)c1ccccn1` (stereo not given), which outcome is on record?
A: inactive

Q: For `[O-][n+]1ccc(Cl)cc1`, which outcome is on record?
A: inactive

Q: For `CCOc1ccc2c(c1)C(C)CC(C)(C)N2` (stereo not given), which outcome is on record?
A: inactive

Q: With `CC(=O)c1nccs1` as the compound, how does the outcome read?
A: inactive

Q: With `Cc1ccccc1S(=O)(=O)O` as the compound, how does the outcome read?
A: inactive

Q: Which outcome does the source give for `O=C(O)c1cc(Cl)cc(Cl)c1O` here?
A: inactive

Q: With `COC(=O)/C=C\C(=O)OC` as the compound, how does the outcome read?
A: inactive

Q: With `CCC(C)=NO` as the compound, how does the outcome read?
A: inactive

Q: With `CCCCCC1CCCC(=O)O1` (stereo not given) as the compound, how does the outcome read?
A: inactive

Q: Which outcome does the source give for `COc1ccccc1OCC(O)CO` (stereo not given) here?
A: inactive

Q: With `CC1(C)S[C@@H]2[C@H](NC(=O)[C@H](N)c3ccccc3)C(=O)N2[C@H]1C(=O)O` as the compound, how does the outcome read?
A: inactive
